In PubChem BioAssay AID1159580 (chemical genetic matrix, 2015):
Where “and” joins values, the source holds several entries; their conditions need not be identical. Equal values may be shown once. Hit rate of the full screen: of about 5,500 compounds, about 2,000 (36%) were called active. Not shown: some 18% with an inconclusive outcome. Rule as the data show it: active = normalized growth mostly below about 0.91 (no sharp cut-off); inconclusive = no clear call, values can overlap the other calls; inactive = mostly above about 0.92. This is one part of the list.

Experiment: chemical genetic growth profiling, strain panel (AID 1159580);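 also: tested at 20 µM; growth read once vehicle control cultures reached saturation at 30 °C; 1 = growth at the plate median or of vehicle wells; lower values mean less growth of the strain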
Details: growth OD

Measured: normalized growth

CN(C)CCCN1c2ccccc2Sc2ccc(C(F)(F)F)cc21
inactive: S. cerevisiae deletion strains, locus YNL153C, strain GIM3, active compounds read low 1.01 | S. cerevisiae deletion strains, locus YNL175C, strain NOP13, active compounds read low 1.01 | S. cerevisiae deletion strains, locus YNL183C, strain NPR1, active compounds read low 0.962 | S. cerevisiae deletion strains, locus YNL197C, strain WHI3, active compounds read low 1.03 | S. cerevisiae deletion strains, locus YNL209W, strain ssb2, active compounds read low 0.986 | S. cerevisiae deletion strains, locus YNL224C, strain SQS1, active compounds read low 1.03 | S. cerevisiae deletion strains, locus YNL233W, strain BNI4, active compounds read low 1.02 | S. cerevisiae deletion strains, locus YNL248C, strain rpa49, active compounds read low 0.953 | S. cerevisiae deletion strains, locus YNL250W, strain rad50, active compounds read low 0.963 | S. cerevisiae deletion strains, locus YNL271C, strain bni1, active compounds read low 0.982 | S. cerevisiae deletion strains, locus YNL298W, strain CLA4, active compounds read low 0.954 | S. cerevisiae deletion strains, locus YNL307C, strain MCK1, active compounds read low 0.987 | S. cerevisiae deletion strains, locus YNL322C, strain KRE1 (second series), active compounds read low 1.03 | S. cerevisiae deletion strains, locus YNL322C, strain KRE1, active compounds read low 0.993 and 0.907 | S. cerevisiae deletion strains, locus YNR049C, strain mso1, active compounds read low 1.02 | S. cerevisiae deletion strains, locus YNR052C, strain pop2, active compounds read low 0.962 | S. cerevisiae deletion strains, locus YOL006C, strain TOP1, active compounds read low 0.611 | S. cerevisiae deletion strains, locus YOL012C, strain htz1 1.01 | S. cerevisiae deletion strains, locus YOL147C, strain pex11, active compounds read low 0.991 | S. cerevisiae deletion strains, locus YOR001W, strain rrp6, active compounds read low 0.938 | S. cerevisiae deletion strains, locus YOR061W, strain CKA2, active compounds read low 0.967 | S. cerevisiae deletion strains, locus YOR069W, strain VPS5, active compounds read low 0.987 | S. cerevisiae deletion strains, locus YOR070C, strain gyp1, active compounds read low 1.01 | S. cerevisiae deletion strains, locus YOR080W, strain dia2, active compounds read low 1.03 | S. cerevisiae deletion strains, locus YOR083W, strain WHI5 (second series), active compounds read low 0.946 | S. cerevisiae deletion strains, locus YOR083W, strain WHI5, active compounds read low 0.954 | S. cerevisiae deletion strains, locus YOR136W, strain idh2, active compounds read low 0.972 | S. cerevisiae deletion strains, locus YOR144C, strain elg1, active compounds read low 0.974 | S. cerevisiae deletion strains, locus YOR184W, strain ser1, active compounds read low 0.96 | S. cerevisiae deletion strains, locus YOR231W, strain MKK1, active compounds read low 0.978 | S. cerevisiae deletion strains, locus YOR265W, strain rbl2, active compounds read low 1.01 | S. cerevisiae deletion strains, locus YOR290C, strain snf2, active compounds read low 0.989 | S. cerevisiae deletion strains, locus YOR316C, strain cot1, active compounds read low 0.965 | S. cerevisiae deletion strains, locus YPL051W, strain arl3, active compounds read low 0.966 | S. cerevisiae deletion strains, locus YPL055C, strain LGE1, active compounds read low 0.968 and 0.953 | S. cerevisiae deletion strains, locus YPL078C, strain atp4, active compounds read low 0.992 | S. cerevisiae deletion strains, locus YPL106C, strain sse1, active compounds read low 0.911 | S. cerevisiae deletion strains, locus YPL240C, strain hsp82, active compounds read low 1.03 | S. cerevisiae deletion strains, locus YPL241C, strain CIN2, active compounds read low 0.996 and 0.976 | S. cerevisiae deletion strains, locus YPL256C, strain CLN2, active compounds read low 0.988 | S. cerevisiae deletion strains, locus YPR119W, strain clb2, active compounds read low 0.982 | S. cerevisiae deletion strains, locus YPR141C, strain kar3, active compounds read low 0.926 | S. cerevisiae deletion strains, locus YPR163C, strain tif3, active compounds read low 0.979 | S. cerevisiae deletion strains, locus YPR167C, strain met16, active compounds read low 0.981 | S. cerevisiae deletion strains, strain wtn01, active compounds read low 0.981 | S. cerevisiae strains, strain wild type, active compounds read low 0.979
active: S. cerevisiae deletion strains, locus YOR106W, strain vam3, active compounds read low 0.561 | S. cerevisiae deletion strains, locus YOR270C, strain vph1, active compounds read low 0.737
